# Compound activity deposited in PubChem by National Center for Advancing Translational Sciences (NCATS).
# The list is not random: actives were taken first. Their share in the collection is about 11%.
# PNC assembly inh = inhibitors of perinucleolar compartment assembly. PC3M PTB-GFP, PNC prevalence imaging, 16 h; hits give low values. activity change (PNC), negative = inhibition, % at 10 µM. 140,000 compounds, 3.1% hits;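 active = readout at or below -70, meaning at least 70% loss of cells showing the perinucleolar compartment, a nuclear body marking cancer cells; inconclusive = readout between -30 and a set limit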;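 note: plate controls were DMSO wells for no effect and camptothecin positive control wells for full effect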
#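 Read-out is percentage of cells bearing a perinucleolar compartment, from automated 20x imaging of fixed, Hoechst-stained PC3M PTB-GFP cells. Cells were seeded 4 h, then exposed 16 h to compound (23 nl of library stock) in duplicate plates.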
# HPGD inh = inhibitors of human 15-hydroxyprostaglandin dehydrogenase (HPGD); Potency, µM, inactives show at the top dose activity change, negative = inhibition, actives largely listed as inhibitors; P15428; purified HPGD, NADH fluorescence kinetic, PGE2 substrate; 150,000 compounds, 4.3% hits; note: potency is the fitted concentration of half-maximal effect
# Target sequence (P15428 whole entry, looked up): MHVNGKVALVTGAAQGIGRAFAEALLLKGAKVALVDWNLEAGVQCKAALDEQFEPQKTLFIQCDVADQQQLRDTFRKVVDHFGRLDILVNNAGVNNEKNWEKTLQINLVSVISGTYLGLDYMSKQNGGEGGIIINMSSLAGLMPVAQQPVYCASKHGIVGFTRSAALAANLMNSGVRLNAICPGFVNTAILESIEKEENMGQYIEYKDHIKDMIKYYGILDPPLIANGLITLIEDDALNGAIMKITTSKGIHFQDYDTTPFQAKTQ
#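 20 nM HPGD preincubated 15 min at room temperature with compound in 50 mM Tris-HCl pH 8, 0.01% Tween 20. Started with 1 mM NAD+ and 30 uM prostaglandin E2; NADH fluorescence (360/450 nm) read 5 times over 30-s intervals, last minus first.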
# ALDH1A1 block = ALDH1A1 (human) enzyme inhibition. P00352. Purified ALDH1A1, NADH fluorescence, propionaldehyde substrate. Potency, µM (doses to about 75.3 µM), for the others: at the top dose activity, negative = inhibition, usual class: inhibitors. 220,000 compounds, 7.3% hits. AID 1030;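 note: potency is the fitted concentration of half-maximal effect; plate controls were no enzyme wells and a reference inhibitor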
# The depositor's hits bear a star; ? = inconclusive; . = no result given; [ ] = remark or other dose. Unless noted, calls come from the whole dose curve; as a rule, active = well fitted inhibition curve with a large enough effect (not every such curve was filed as active); inconclusive = small, poorly fitted or top-dose-only effect, or another doubt; inactive = no such curve, though single readings can be large or run the other way. Unless noted, % is set by controls: 0 for no effect and ±100 for the full control effect.
SMILES,PNC assembly inh,HPGD inh,ALDH1A1 block
COc1cc(OC)c(OC)cc1NC(=O)CC1COc2ccccc2O1 (stereo not drawn),?,-9.4%,3.55µM*
O=C(Cc1ccccc1)NC(=S)Nc1ccc2oc(-c3ccccc3F)nc2c1,-16.6,-12.5%,?
CCOc1ccc(-n2c(C)cc(/C=N\NC(=O)CC(=O)NC3CCCCC3)c2C)cc1,42.6,-8.5%,-8.0%
COC(=O)c1ccc(N2C(=O)c3ccc(OC)c(OC)c3C2=O)cc1,?,1.0%,1.1%
COc1ccccc1-c1nccc(NC2CCNCC2)n1,.,.,1.4%
CC(=O)Nc1ccc(NS(=O)(=O)c2ccc(C)cc2)c([N+](=O)[O-])c1,.,.,2.8%
Cc1[nH]n(-c2ccccc2)c(=O)c1C(c1cccc([N+](=O)[O-])c1)c1c(C)[nH]n(-c2ccccc2)c1=O,-26.5,31.6µM*,?
CC(=O)Nc1ccc(SCC(=O)c2cc(C)n(CC(F)(F)F)c2C)cc1,34.4,-16.0%,20µM*
COC(=O)[C@H](Cc1ccccc1)NC(=O)[C@H]1C[C@@H]1[C@H](NC(=O)OCc1ccccc1)c1ccccc1,.,-5.9%,-4.0%
CCN(CC)C(=O)NC1CC2CCCC(C1)N2Cc1ccccc1 (stereo not drawn),-92.3*,-6.1%,14.8%
COc1cccc2cc(C(C)OC(=O)Nc3ccc(C)cc3)oc12 (stereo not drawn),.,.,-7.1%
CC(C=O)Cc1ccc(C(C)(C)C)cc1 (stereo not drawn),.,-4.2%,11.3%
O=C1C=C(c2ccccc2)OC(=O)C1C(=O)c1ccccc1 (stereo not drawn),-100.0*,-18.4%,?
NS(=O)(=O)c1ccc(CCNC(=O)c2cc(-c3cc(Cl)ccc3O)n[nH]2)cc1,.,.,17.9%
O=C(CSc1ccccc1)NCc1ccccn1,?,-14.9%,8.8%
Cn1cc(CN2CCC[C@H]2CO)c(-c2cccc(Cl)c2)n1,.,.,6.0%
CCCN(CCC)c1ccc(CC(=O)NC(C)Cc2ccccc2)cc1 (stereo not drawn),3.2,-5.4%,2.4%
c1ccc(CCNc2nc(-c3cccnc3)cs2)cc1,?,-15.3%,?
COc1ccc(OC)c(NC(=O)C(=O)NNC(=O)c2cccs2)c1,-11.7,-21.8%,?
COc1ccc(Cc2nn3c(Cn4nnc5ccccc54)nnc3s2)cc1,?,22.4µM*,11.2µM*
COc1ccc(CN2CCCC(CNC(=O)c3ccc(F)cc3)C2)c(C)c1C (stereo not drawn),.,.,-14.6%
Cc1ccc(NC(=O)Cn2cnc3c(cnn3C(C)(C)C)c2=O)cc1,-100.0*,-11.6%,-4.6%
Cc1ccc(Cn2c(Sc3nnc(C)s3)nc3c2c(=O)[nH]c(=O)n3C)cc1,2.7,-2.1%,-17.5%
CCn1cc(Br)c(C(=O)NN)n1,25.8,-12.2%,25.1µM*
CC(=O)c1cccc(NC(=S)NC(=O)c2ccc(C)cc2Cl)c1,.,.,8.91µM*
SMILES,PNC assembly inh,HPGD inh,ALDH1A1 block
Cc1c(C)n(Cc2ccccc2)c2ccc(C(=O)OCCN(C)C)cc12,.,.,-9.5%
CCn1c(-c2csc(C(C)C)c2)n[nH]c1=S,-11.4,?,15.8µM*
COc1ccc(CNC(=O)c2ccc(C(C)(C)C)cc2)cc1,.,.,9.2%
CN(C1CCCCC1)S(=O)(=O)c1ccc(NC(=O)c2ccc(Br)o2)cc1,-26.6,-28.0%,?
O=C(COC(=O)C12CC3CC(CC(O)(C3)C1)C2)NC(=O)NCc1ccco1,-27.9,-0.1%,-9.3%
O=C(NN=C1CCCC1)c1[nH]c2ccc(Br)cc2c1-c1ccccc1,.,.,17.8µM*
CC(C)CC(=O)NC(=S)NNC(=O)c1ccc([N+](=O)[O-])cc1,-2.5,31.6µM*,-4.1%
Cn1c(=O)[nH]c(=O)c2c1nc(Sc1nc3ccccc3s1)n2Cc1ccccc1,-28.7,-3.8%,15.8µM*
CCC(CC)NC(=O)Cc1ccc(F)cc1,.,.,-8.2%
CC(C)CN(C(=O)C(c1ccccc1)c1ccccc1)c1c(N)n(CC(C)C)c(=O)[nH]c1=O,.,.,9.2%
COc1cc(C(=S)N2CCCC2)cc(OC)c1OS(=O)(=O)c1ccc(NC(C)=O)cc1,1.9,22.4µM*,?
COC(=O)CCC(=O)N1CCCC(CNS(=O)(=O)c2ccc(OC)cc2)C1 (stereo not drawn),.,.,8.91µM*
COc1ccc(OC)c(C2CC(=O)N3CN(c4ccc(C)c(Cl)c4)CSC3=C2C#N)c1 (stereo not drawn),5.7,?,7.94µM*
CCOCCCNC(=O)C(NC(=O)c1ccc(NC(C)=O)cc1)c1ccccc1 (stereo not drawn),?,1.1%,2.6%
O=C(COc1ccc(S(=O)(=O)NC2CCCC2)cc1)NCC1CCCO1 (stereo not drawn),.,.,1.1%
Cc1ccc(C2=Nc3cccnc3C(c3ccccc3)=NN2)cc1,.,.,1.5%
O=C1CC(N2CCOCC2)C(=O)N1c1ccc2c(c1)OCO2 (stereo not drawn),8.6,-8.7%,?
c1ccc(OCc2nn3c(Cn4cnc5ccccc54)nnc3s2)cc1,?,11.2µM*,18.9µM*
CCOC(=O)c1ccc(N2C(=O)CC(N(Cc3ccc4c(c3)OCO4)C(=O)Nc3ccccc3)C2=O)cc1 (stereo not drawn),-5.2,-9.2%,12.6µM*
CCNc1nc(NCC)nc(N(n2cnnc2)S(=O)(=O)c2ccc(C)cc2)n1,133.8,-5.3%,?
O=C(CN1CCSC1=NCc1ccccc1)c1ccc(Cl)c(Cl)c1,-17.3,-14.3%,12.6µM*
O=c1cc(CSc2nnc(Nc3ccccc3F)s2)nc2sccn12,.,.,-10.4%
O=C(c1ccccc1)c1nc2ccccc2n(CCCn2c(=O)c(C(=O)c3ccccc3)nc3ccccc32)c1=O,?,-2.0%,11.2µM*
O=C(NC1CCCC1)C(c1ccccc1)N(Cc1cccnc1)C(=O)Cc1cccs1 (stereo not drawn),.,.,-18.5%
O=C(NNC(=S)NC1CCCCC1)c1ccc2c(c1)OCO2,-14.8,-12.6%,-10.5%
SMILES,PNC assembly inh,HPGD inh,ALDH1A1 block
COc1ccc(CCNC(=O)COC(=O)C23CC4CC(CC(Br)(C4)C2)C3)cc1,33.3,-5.5%,-2.5%
COc1ccc(C(=O)CSc2nnc(-c3ccco3)c(-c3ccco3)n2)cc1,.,.,3.98µM*
Nc1c(C(=O)c2ccccc2)sc2c1c(=O)[nH]c(=O)n2-c1ccccc1,54.2,?,?
Cc1nc2sc3c(c2c(=O)o1)CCCC3,-27.6,-5.7%,0.8%
Cc1cc(C)nc(-n2ncc3c2CC(c2cccc(Cl)c2)CC3=O)n1 (stereo not drawn),.,.,14.1%
Cc1cccc(N2CCN(CC(=O)NCC3CCCCC3)CC2)c1C,0.5,1.4%,-6.1%
COc1cccc(NC(=O)N2CCCC2)c1,.,.,2.2%
O=[N+]([O-])c1cccc(N2Cc3ccccc3C2)c1,.,.,-7.3%
Cc1cc(-c2nnc(CCC(=O)N3CCN(Cc4cccc(F)c4)CC3)o2)c(C)o1,.,.,28.2µM*
CC(C)CNC(=O)C(=O)N/N=C/c1cccs1,-7.7,-18.7%,8.3%
CC(=O)Nc1ccc(SCC(=O)c2cc(C)n(C)c2C)cc1,-18.5,-3.1%,-7.3%
CCc1ccc(OCC(=O)N(C)C2CCS(=O)(=O)C2)cc1 (stereo not drawn),3.3,-8.4%,-5.2%
O=C(C1CCN(S(=O)(=O)c2ccccc2[N+](=O)[O-])CC1)N1CCOCC1,.,.,0.7%
COc1ccc2cc(/C=N/NC(=O)c3ccc(CN(c4ccc(C)c(C)c4)S(C)(=O)=O)cc3)c(Cl)nc2c1,17.8,?,?
Cc1cnc(C(=O)N2CCCC(C(=O)c3ccc(Cl)cc3C)C2)cn1 (stereo not drawn),.,.,16.6%
O=C(c1ccco1)N(Cc1ccccc1)Cc1ccccn1,.,.,0.1%
COc1ccc(-c2nnc(SCC(=O)NC(=O)NCc3ccco3)o2)cc1,-6.0,20µM*,22.4µM*
Cc1cc(=O)oc2cc(OCC(=O)N/N=C/c3cc([N+](=O)[O-])ccc3O)ccc12,19.9,-24.7%,?
